TTR transcr act: activators of transthyretin transcription; SH-SY5Y TTR promoter Gaussia luciferase, luminescence; 100% = recombinant luciferase protein wells; hit rate 1.3% among 92,000; activation, % at 16.7 µM;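 active = activation above the mean of all tested compounds plus 3 SD, cut at about 9.5% in these data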;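 note: cells exposed to compounds for one day before reading; 0% = median of all test compound wells on the plate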
TTR inh HuH7: decreases TTR transcription in HuH7 cells in activator counter-screen; hit rate 4% among 1,100; inhibition, % at 16.7 µM; shares compounds with TTR transcr act; HuH7 TTR promoter-Gaussia luciferase reporter, luminescence;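 active = average inhibition above the solvent-only control wells' mean plus 3 SD, cut at about 15% in these data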;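 note: 0% = cells with DMSO only and 100% = cells with inhibitor control FD; inhibitors lower well luminescence so higher value means more inhibition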
TTR up confirm: human TTR transcription activation, confirmation; shares compounds with TTR transcr act; SHSY5Y TTR promoter Gaussia luciferase, luminescence; 100% = purified Lucia enzyme wells, no cells; activation, % at 16.7 µM; 1,100 tested, under 10 active; AID 1117280;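 active = mean activation above a set limit taken from the earlier primary screen, cut at about 11% in these data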;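 note: 0% = DMSO-treated cells and 100% = recombinant Lucia luciferase without cells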
* hit, by the source's call; . = not tested or not shown; ! = not active in a repeat. Shown is part of a subset that was picked to be rich in hits.

SMILES	TTR transcr act	TTR inh HuH7	TTR up confirm
CC(=O)NCCC(=O)Nc1cc(S(=O)(=O)N2CCOCC2)ccc1Oc1ccccc1	1.0	.	.
NNC(=O)CCN(Cc1ccco1)S(=O)(=O)c1ccc(Cl)cc1	-1.2	.	.
COc1ccccc1NC(=O)CCC(=O)O	14.8*	5.2	-0.7
CCC[C@H]1[C@@H](OC(=O)NCc2ccc(C(F)(F)F)cc2)CC[C@@]23CCCN2C(=O)CCC[C@@H]13	-1.2	.	.
COc1ccc(C2C(C(=O)N3CCN(c4ccccc4)CC3)c3ccccc3C(=O)N2C)cc1OC (stereo not given)	2.0	.	.
COc1ccccc1CN[C@@H]1CC[C@@]23CCCN2C(=O)CCC[C@H]3C1	1.9	.	.
Cc1ccc(C(=O)OCC(=O)N(C)C2CCS(=O)(=O)C2)cc1[N+](=O)[O-] (stereo not given)	-1.6	.	.
O=C(Cc1ccc(F)cc1)N1CCC(CC2CC(c3cccc(Br)c3)=NO2)(C(=O)NCC2CCCCC2)CC1 (stereo not given)	-2.3	.	.
O=C(Nc1cc(Cl)ccc1O)C1CC(c2ccccc2Cl)=NO1 (stereo not given)	-2.0	.	.
CC1=C(C(=O)Nc2ccccc2C)C(c2ccccc2)NC(=O)N1 (stereo not given)	-0.8	.	.
Cc1ccc(C#N)c(SCCN2CCCCC2)n1	-0.8	.	.
Nc1c(C(=O)Nc2ccccc2F)sc2nc(-c3ccco3)ccc12	-2.0	.	.
O=c1[nH]c2cc3c(cc2cc1C(c1nnnn1Cc1ccccc1)N1CCCc2ccccc21)OCO3 (stereo not given)	0.2	.	.
O=C(OCc1ccccc1)[C@H](Cc1ccccc1)NC(=O)[C@@H]1CC=C[C@@H]2CCN(Cc3ccc(Cl)cc3)C(=O)[C@@H]21	0.0	.	.
CC(C)Cn1c(-c2ccccc2)nc(=S)c2c1CCCC2	0.4	.	.
COc1ccc(C(C)NC(=O)CCc2ccccc2)cc1 (stereo not given)	0.0	.	.
Cc1ccc(CN2CCCCC(NC(=O)Nc3cccc([N+](=O)[O-])c3)C2=O)cc1 (stereo not given)	-1.5	.	.
O=C(OCC#CCSc1nnc(-c2cccc3ccccc23)o1)c1ccc(Cl)c(C(F)(F)F)c1	0.0	.	.
COc1ccccc1CNC(=O)N1CCN(S(=O)(=O)c2ccc(Cl)cc2)CC1	37.6*	-13.6	0.4
O=C(NC(=S)N1CCN(c2ccc(F)cc2)CC1)C12CC3CC(CC(C3)C1)C2	18.1*	6.3	5.4
CCN1C(=O)[C@H]2[C@@H](c3ccc(OC)cc3)N[C@]3(CCCN(Cc4ccccc4)C3=O)[C@H]2C1=O	-0.4	.	.
CC[C@]12c3[nH]c4cc(-c5ccco5)ccc4c3CCN1C(=O)[C@@H](CC(=O)NCc1ccc(OC)c(OC)c1)C[C@@H]2C(=O)N1CCN(C(=O)C2CC2)CC1	10.4*	0.9	-0.3
COc1ccc(O)c(/C=N/NC(=O)CSc2nnc(C)n2-c2ccccc2)c1	11.1*	-16.9	1.3
Cn1ccc2c(-c3ccc(F)cc3)cc3c(c21)C1CCC3C1 (stereo not given)	1.1	.	.
CC1=C(C(=O)OC(C)C)C(c2cccs2)N2C(=O)CCSC2=N1 (stereo not given)	-2.2	.	.
SMILES	TTR transcr act	TTR inh HuH7	TTR up confirm
Cc1ccc(C(=O)Nc2nc3n(n2)C(c2ccccc2)CC(=O)N3)cc1 (stereo not given)	-2.8	.	.
COc1cc(O)c([C@@H](CC(=O)N2CC(C)CC(C)C2)c2ccc3c(c2)OCO3)c(OC)c1 (stereo not given in full)	1.2	.	.
CC1CCCC(NC(=O)COC(=O)Cc2ccc(Cl)cc2)C1C (stereo not given)	0.3	.	.
N#Cc1cccc(Cn2ccc3ccc(-c4ccc5ccn(Cc6ccccc6)c5c4)cc32)c1	-0.8	.	.
COC(=O)[C@]12C[C@H](CC(=O)NCCCCc3ccccc3)C(=O)N(Cc3ccc(Cl)cc3Cl)C1=C[C@H](C1CCCC1)O[C@@H]2C	0.0	.	.
CCN(CC(=O)Nc1ccc(NC(C)=O)cc1)C(=O)c1c(-c2c(F)cccc2Cl)noc1C	17.0*	-10.2	-0.3
Cc1cc(=O)n(C(C)Cc2ccccc2)n1C(C)Cc1ccccc1 (stereo not given)	16.7*	-7.7	-0.4
CN(Cc1ccco1)c1ncnc2ccc(-c3ccc4c(c3)OCO4)cc12	27.0*!	-6.5	0.4
Cn1c(SCCN2CCCCC2)nnc1-c1ccccc1Br	14.0*	-7.4	-0.3
O=C(COC(=O)c1ccccc1O)Nc1ccc(S(=O)(=O)N2CCCCC2)cc1	-4.0	.	.
Cc1ccc(NC(=O)COC(=O)CCc2c(C)nc3ncnn3c2C)cc1C	1.2	.	.

Compound activity (PubChem)
